From PubChem BioAssay AID504690 (Sanford-Burnham Center for Chemical Genomics, 2011)
Hit rate of the full screen: of about 350,000 compounds, about 2,700 (0.77%) were called active. Shown is part of a subset that was picked to be rich in actives. Values without a mark were called inactive.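 The calls were made as follows: active = inhibition reaching at least a set limit at 20 µM in the primary screen (cut at about 59% in these data); inactive = the rest.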

The molecules below were run on glucose-6-phosphate dehydrogenase-6-phosphogluconolactonase (Plasmodium falciparum 3D7) (assay: inhibition of malaria parasite G6PD (PfGluPho) – biochemical, fluorescence intensity, uHTS, primary screen (AID 504690;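 also: 0% = DMSO wells with substrate and 100% = DMSO wells lacking glucose-6-phosphate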)). Conditions: PfGluPho enzyme, NADPH resazurin-diaphorase fluorescence; at 20 µM; stronger effect = higher value.
Work on CC(Oc1cccc(Cl)c1)C(=O)Nc1ccc(S(=O)(=O)Nc2ncccn2)cc1 (configuration not stated) yielded an inhibition of -6.55%.
For Cc1nc([N+](=O)[O-])nn1C12CC3CC(CC(Br)(C3)C1)C2, the inhibition was 71% (active).
Molecule COc1ccc(C(=O)Nc2sc(C)c(C)c2CN2CCOCC2)cc1 has an inhibition of 3.12%.
Molecule Cc1cc(=O)n2[nH]c(-c3sccc3-n3c(C)ccc3C)cc2n1 has an inhibition of 10.7%.
With O=C(NCc1ccccc1)C1CCCN(S(=O)(=O)c2cccs2)C1 (configuration not stated) the inhibition was 3.61%.
Cc1ccccc1-c1cc(C(=O)NCc2cccs2)n(CC2CC(c3cccnc3)=NO2)n1 (configuration not stated) showed an inhibition of 1.18%.
Molecule CC1(OC(=O)C2CCCC2)C(=O)C=C2C=C(c3ccc(C#N)cc3)OC=C2C1=O (configuration not stated) has an inhibition of 23%.
Cc1cccc(NC(=O)c2cccc(S(=O)(=O)N3CCCC3)c2)n1 gave an inhibition of -1.18%.
O=C(Cn1nc(C(=O)O)c2ccccc2c1=O)Nc1ccc(F)cc1 showed an inhibition of -5.5%.
Molecule O=C(NC(=O)c1cc(OCC(F)(F)F)ccc1OCC(F)(F)F)Nc1ccccc1 has an inhibition of 15.2%.
COC(C[C@@H](O)C[C@@H](O)[C@H](C)OCc1ccccc1)OC was tested, and the inhibition was 10.8%.
Molecule O=C(O)C1CCN(C(=O)OCc2ccccc2)CC1 has an inhibition of -0.22%.
With O=C(Nc1nncs1)c1cccc(S(=O)(=O)N2CCCCC2)c1 the inhibition was -40.8%.
Cc1c(-c2ccccc2)n[nH]c1C(=O)N=Nc1c(O)[nH]c2ccccc12 was tested, and the inhibition was 88.8% (active).
In the case of COc1ccc(Cc2n[nH]c(=S)n2NC(=O)Nc2ccc(C)cc2)cc1, the inhibition is reported as 15.8%.
CCOC(=O)c1cnn2c(SC)ncnc12 gave an inhibition of 5.86%.
CN1c2ccc(C=O)c3c(C=O)ccc(c23)N(C)C1(C)C was tested, and the inhibition was 69.6% (active).
For Clc1ccc2c(c1)C1=C(C(c3ccncc3)O2)C(c2ccc(Br)cc2)n2ncnc2N1 (configuration not stated), the inhibition was 78.5% (active).
With Nc1ccccc1SC(C[N+](=O)[O-])c1ccccc1 (configuration not stated) the inhibition was 79.5% (active).
With COc1cccc(C(CC(=O)NCCN2CCOCC2)NS(=O)(=O)c2ccc(C)cc2)c1OC (configuration not stated) the inhibition was 11%.
COc1ccccc1Cn1c(C)nnc1-c1cnn(C)c1N gave an inhibition of -9.47%.
CCCCN1CC(C)(C)[C@H](CC(=O)Nc2ccc(Br)cc2)C1=O showed an inhibition of 21.2%.
FC(F)(F)c1cccc(-c2cc3ccccc3nc2N2CCCC2)c1 was tested, and the inhibition was 13.8%.
For COc1cccc(C(=O)Nc2nnc(S(=O)(=O)N(C)c3ccccc3)s2)c1, the inhibition was 96.6% (active).
CCc1ccccc1NC(=O)CN(C)C(=O)COc1ccc(C)nc1[N+](=O)[O-] gave an inhibition of -20.3%.
Molecule Cn1cnnc1SCC(=O)Nc1ccc(N2CCOCC2)cc1 has an inhibition of 7.84%.
For CCc1ccc2oc(-c3ccc(N)cc3)nc2c1, the inhibition was 16.4%.
Work on CCN(CC)c1ccc(C(=O)c2cnc(/N=C/N(C)C)s2)cc1 yielded an inhibition of 11.6%.
CCOc1ccccc1/C=N/NC(=O)CNC(=O)COc1ccccc1 was tested, and the inhibition was 120% (active).
Work on O=C(C1CCC1)N1CCN(c2ccccc2)CC1 yielded an inhibition of -11.2%.
Molecule Cn1c(-c2sc3cc(C(F)(F)F)cnc3c2-c2ccccc2)n[nH]c1=S has an inhibition of 27.8%.
Work on COc1ccc(Cc2nnnn2CC(=O)O)cc1 yielded an inhibition of -4.83%.
For CCOC(=O)c1cccc(NC(=O)CCn2nnc3ccccc32)c1, the inhibition was -9.98%.
In the case of S=C(Nc1cccnc1)Nc1ccccn1, the inhibition is reported as 7.51%.
COc1ccc(-n2c(C)cc(C(=O)COC(=O)c3cc(OC)c(OC)cc3NC(=O)c3cccs3)c2C)cc1 was tested, and the inhibition was -6.02%.
In the case of CSc1n[nH]c(=S)n1N, the inhibition is reported as 65.2% (active).
In the case of CCC(=C/c1sc2ccc3ccccc3c2[n+]1C)/C=C1\Sc2ccc3ccccc3c2N1C, the inhibition is reported as 113% (active).
CCOC(=O)CSc1nnc(NC(=O)c2cccc(S(=O)(=O)N3CCCCC3)c2)s1 showed an inhibition of -28.5%.
For Cc1ccc(S(=O)(=O)N2CCCCC2)cc1NC(=O)[C@@H]1CCCN1C(=O)c1cccs1, the inhibition was -10%.
Molecule Cc1ccc(OCC(=O)NC(C)c2ccccc2)c([N+](=O)[O-])n1 (configuration not stated) has an inhibition of -11.2%.
With CCOc1ccc(NC(=O)c2cc(C)nc3ccccc23)cc1 the inhibition was 6.27%.
CCN1CCN(CCNC(=O)c2ccc3c(c2)NC(=O)/C(=C\c2cccc(Cl)c2)S3)CC1 showed an inhibition of 2.78%.
With COc1ccc2cc1Oc1ccc(cc1)C[C@H]1c3cc(c(OC)cc3CCN1C)Oc1c(O)c(OC)cc3c1[C@H](C2)N(C)CC3 the inhibition was 10.2%.
With O=C(NCCN1CCCC(O)C1)c1cc(COc2c(F)cccc2F)on1 (configuration not stated) the inhibition was -19.2%.
In the case of COc1cc(C=NNC(=O)c2cccnc2)ccc1OC(=O)c1ccccc1F, the inhibition is reported as 0.22%.
CCCCOP(=O)(c1ccc(N(C)C)cc1)C(O)c1cc(OC)ccc1OC (configuration not stated) gave an inhibition of 10.8%.
With COC(=O)c1sc(=S)n(-c2ccccc2)c1N the inhibition was 65.1% (active).
